Results reported in PubChem BioAssay.
Active and inactive are the calls of the source. Unless noted, the rule behind the calls is not given here.

Key:
[1] = liver-stage malaria parasite load reduction – cell-based, known kinase inhibitor set, luminescence, hepatoma host viability (AID 624392); conditions: Plasmodium liver stage in hepatoma cells, luciferase luminescence, concentration not given here; liver cell % of control: measured here: host liver cell viability; parasite % of control: stronger effect = lower value;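 note: infected cells incubated roughly two days before readout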
[2] = altered dexamethasone sensitivity, NF-kB reporter, cell-based, luciferase, IL-1B stimulus (AID 624486); conditions: IL-1B + dexamethasone, luminescence; percent of negative control (+Dex): actives lie on both sides, concentration not given here; z-score: measured here: IL-1B alone, no Dex;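 for percent of negative control (+Dex): 100% = mean signal of vehicle control wells on the plate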
[3] = C. elegans survival during P. aeruginosa infection – whole organism (AID 651566);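 note: tested at 14 µM; sign flipped so higher z means a lower ratio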; conditions: C. elegans killed by P. aeruginosa, survival ratio
[4] = pro-inflammatory signaling induction in mouse macrophages – cell-based, murine, luminescence (AID 652131); conditions: murine macrophage pro-inflammatory reporter, stronger effect = higher value
[5] = molecular target: Cellular tumor antigen p53 (Homo sapiens) (UniProt P04637); assay: GFP-p53 level modulators in HPV16+ cells – imaging, known kinase inhibitor set, EGFP/DsRed ratio (AID 1053116); conditions: GFP-p53 stability, stronger effect = higher value; EGFP object count: measured here: GFP-p53 positive objects count;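 note: cells exposed to compounds for 24 h at 37 °C before reading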
[6] = inducers of IRF3 signaling, differentiated THP-1 – cell-based, PMA-stimulated THP-1, luminescence (AID 1053176); conditions: PMA-differentiated THP-1, IRF3 reporter luminescence; stronger effect = higher value
[7] = MELAS cybrid and Rieske KO viability enhancers – cell-based, MELAS cybrids, Rieske KO mouse fibroblasts, CellTiter-Glo, primary screen (AID 1508586;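 active = mean z-score across replicates of 1.96 or higher in either the MELAS or the Rieske mutant cell line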;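 note: z relative to plate mean and SD of compound and empty wells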); conditions: low glucose
[8] = MELAS cybrid survival, CellTiter-Glo 48 h, stronger effect = higher value
[9] = Rieske KO mouse fibroblast survival, CellTiter-Glo 72 h

Cellular tumor antigen p53 (Homo sapiens), sequence (P04637 whole entry, looked up): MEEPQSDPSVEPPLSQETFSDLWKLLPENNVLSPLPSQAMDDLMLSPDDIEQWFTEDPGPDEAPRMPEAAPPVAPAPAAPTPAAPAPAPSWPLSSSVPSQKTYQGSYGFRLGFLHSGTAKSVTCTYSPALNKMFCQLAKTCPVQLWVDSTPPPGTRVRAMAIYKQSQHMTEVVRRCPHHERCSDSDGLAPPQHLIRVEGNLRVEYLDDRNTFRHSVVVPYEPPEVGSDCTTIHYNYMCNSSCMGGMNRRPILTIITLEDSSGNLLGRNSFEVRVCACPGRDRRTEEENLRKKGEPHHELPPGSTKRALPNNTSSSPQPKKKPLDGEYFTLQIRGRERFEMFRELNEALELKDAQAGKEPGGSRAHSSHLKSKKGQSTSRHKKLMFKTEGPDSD

Compound | liver cell % of control [1] [%] | parasite % of control [1] | percent of negative control (+Dex) [2] | z-score [2] | z-score [3] | z-score [4] | EGFP object count [5] | EGFP/DsRed ratio [5] | fraction signal [6] | z-score [7, 8] | z-score [7, 9]
CCn1c(-c2nonc2N)nc2c(C#CC(C)(C)O)ncc(OCC3CCNCC3)c21 | 88.1 | 91.5% (inactive) | 86% (inactive) | -0.76 | -1.35 (inactive) | 3.98 (inactive) | 13 | 0.169 (inactive) | 0.002 (inactive) | 0.123 (inactive) | -0.292
CC(=O)NCc1cccc(C#Cc2cncnc2Nc2ccc(OCc3cccc(F)c3)c(Cl)c2)c1 | 86.2 | 90.8% (inactive) | 77% (inactive) | -1.32 | 0.19 (inactive) | -0.99 (inactive) | 5.5 | 0.157 (inactive) | 0.004 (inactive) | 0.0992 (inactive) | -0.0459
COc1cccc(-n2cnc3c(N/N=C/c4ccncc4)ncnc32)c1 | 88.9 | 105% (inactive) | 104% (inactive) | 0.5 | -1.34 (inactive) | -0.055 (inactive) | 1.5 | 0.0324 (inactive) | 0.0015 (inactive) | 2.14 (active) | 0.0192
CNC(=O)c1cncc(/C=C/c2c(Cl)cccc2Cl)c1 | 138 | 48.1% (inactive) | 92% (inactive) | 0.3 | 0.1 (inactive) | 0.203 (inactive) | 5.5 | 0.562 (inactive) | -0.0025 (inactive) | 0.726 (inactive) | 0.293
CCS(=O)(=O)c1ccc(OC)c(Nc2ncc(-c3cccc(-c4ccccc4F)c3)o2)c1 | 111 | 98.4% (inactive) | 88% (inactive) | 0.785 | -0.07 (inactive) | -0.851 (inactive) | 3.5 | 0.511 (inactive) | 0.0015 (inactive) | 2.02 (active) | -0.444
CCn1c(-c2nonc2N)nc2c(C#CCN)ncc(OCCCN)c21 | 63.5 | 112% (inactive) | 85% (inactive) | -0.55 | -0.71 (inactive) | 3.14 (inactive) | 6 | 0.152 (inactive) | -0.008 (inactive) | -0.193 (inactive) | -0.317
